These results are taken from PubChem BioAssay (NCATS).

Results filed as inconclusive are left out. Active and inactive are the calls of the source. Unless noted, calls come from the whole dose curve; as a rule, active = well fitted curve in the direction sought with a large enough effect; inconclusive = small, poorly fitted or top-dose-only effect, or another doubt; inactive = no such curve, though single readings can be large; an effect the other way counts as inactive or inconclusive.

A short description of assay [1]: AP1 Signaling Pathway (AID 357; active = well fitted curve in either direction with a large enough effect, not every such curve was filed as active;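 note: ME-180 reporter cells stimulated with EGF at its EC50 level; % is set by controls: 0 for no effect and ±100 for the full control effect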). A digest of the protocol: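 In this screen, ME-180 cells in Opti-MEM with 0.5% dialyzed FBS received EC50 EGF and compound titrations for 5 h. AP-1 reporter beta-lactamase was detected via CCF4 ratio, giving AC50 for positive and negative modulators.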
The target in assay [2] is Cytochrome P450 1A2 (Homo sapiens) (UniProt P05177). Put plainly: p450-cyp1a2 (AID 410; calls by dose curve; note: potency is the fitted concentration of half-maximal effect;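 for activity change, negative = inhibition: -100% = full effect of reference inhibitor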). The gist of the method: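 Luminescent readout of luciferin formed from Luciferin-ME by human CYP1A2; data normalized against complete inhibition by 57 uM furafylline. Enzyme 20nM, substrate 100uM at Km, 100mM KPO4 buffer, 60 min reaction at room temperature.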
Sequence of Cytochrome P450 1A2 (Homo sapiens) (P05177 whole entry, looked up): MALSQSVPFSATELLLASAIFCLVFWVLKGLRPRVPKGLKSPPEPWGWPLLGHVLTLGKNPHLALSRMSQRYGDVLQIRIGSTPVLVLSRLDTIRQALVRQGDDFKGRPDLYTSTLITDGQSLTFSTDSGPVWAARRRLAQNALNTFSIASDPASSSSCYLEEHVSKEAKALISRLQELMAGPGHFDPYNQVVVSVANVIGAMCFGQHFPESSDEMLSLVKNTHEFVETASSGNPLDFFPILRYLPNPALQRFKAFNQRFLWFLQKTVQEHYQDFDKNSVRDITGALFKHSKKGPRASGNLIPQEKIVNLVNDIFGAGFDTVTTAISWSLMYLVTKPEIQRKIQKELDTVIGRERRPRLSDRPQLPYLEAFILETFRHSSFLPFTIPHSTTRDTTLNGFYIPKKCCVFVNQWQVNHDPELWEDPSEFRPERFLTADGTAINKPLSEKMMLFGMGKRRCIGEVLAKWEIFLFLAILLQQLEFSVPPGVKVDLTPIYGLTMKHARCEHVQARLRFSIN
The nature of assay [3]: NFAT Signaling Pathway (AID 444; active = well fitted curve in either direction with a large enough effect, not every such curve was filed as active;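 note: carbachol stimulus at about its EC50 of 1 µM final; % is set by controls: 0 for no effect and ±100 for the full control effect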). The settings on record: Jurkat NFAT-bla M1, carbachol, beta-lactamase ratio, 5 h; at 17.2 µM (top of the series) unless noted. A digest of the protocol: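 Jurkat cells carrying an NFAT-driven β-lactamase reporter and co-transfected muscarinic M1 receptor were treated with compound plus carbachol (1 uM final, an EC50 level) for 5 h at 37 °C. CCF4 loading followed for 1 h at RT; 460/530 nm ratio gave %activity.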

Assay [4] in a line: Stat Signaling Pathway (AID 446; active = well fitted curve in either direction with a large enough effect, not every such curve was filed as active;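 note: ME-180 cervical cancer cells given 40 pM IL-6 alongside compound; SIE-controlled beta-lactamase reporter measured as 460/530 nm FRET emission ratio; % is set by controls: 0 for no effect and ±100 for the full control effect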). A digest of the protocol:
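ME-180 SIE-bla cells; overnight plating; cpd + IL-6 40 pM, 5 h, 37 C; LiveBLAzer 2.5 h RT; 460/530 nm emission ratio. Normalized to 300 pM IL-6 and 125 nM JAK inhibitor controls.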

For assay [5], the target named is Glucocorticoid receptor (Homo sapiens) (UniProt P04150). In words: GR-GFP Redistribution (AID 450;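 active = compounds whose dose series gives a full or clear partial fitted curve of increased nuclear translocation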; note: potency is the fitted concentration of half-maximal effect). The settings on record: U2OS GR-GFP nuclear translocation, laser cytometry, 2 h.
Sequence of Glucocorticoid receptor (Homo sapiens) (P04150 whole entry, looked up): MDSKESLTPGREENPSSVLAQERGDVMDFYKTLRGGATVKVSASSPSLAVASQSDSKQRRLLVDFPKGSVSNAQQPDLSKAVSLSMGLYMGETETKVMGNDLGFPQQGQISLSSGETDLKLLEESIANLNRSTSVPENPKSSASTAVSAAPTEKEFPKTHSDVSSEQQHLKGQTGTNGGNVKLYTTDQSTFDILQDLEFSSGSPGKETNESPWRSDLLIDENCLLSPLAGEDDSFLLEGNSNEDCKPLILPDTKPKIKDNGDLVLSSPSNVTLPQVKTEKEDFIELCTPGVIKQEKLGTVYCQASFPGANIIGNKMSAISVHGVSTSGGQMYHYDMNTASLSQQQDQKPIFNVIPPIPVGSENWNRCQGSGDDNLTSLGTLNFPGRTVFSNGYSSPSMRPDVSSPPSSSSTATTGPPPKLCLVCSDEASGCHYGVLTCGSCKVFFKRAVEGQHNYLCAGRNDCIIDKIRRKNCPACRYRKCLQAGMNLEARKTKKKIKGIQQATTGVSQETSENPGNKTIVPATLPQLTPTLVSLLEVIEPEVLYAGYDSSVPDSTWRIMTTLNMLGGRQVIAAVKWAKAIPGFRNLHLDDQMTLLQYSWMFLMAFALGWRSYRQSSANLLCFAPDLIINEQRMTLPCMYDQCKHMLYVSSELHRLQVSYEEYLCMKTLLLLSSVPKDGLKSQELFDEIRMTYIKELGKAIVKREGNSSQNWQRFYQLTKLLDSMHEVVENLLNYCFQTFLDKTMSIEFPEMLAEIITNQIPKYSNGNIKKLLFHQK
Assay [6] shares this target. Put plainly: GR-EFC Redistribution (AID 451; calls by dose curve; note: potency is the fitted concentration of half-maximal effect). The settings on record: CHO-K1 GR-EFC translocation, beta-gal luminescence, 2 h. The gist of the method:
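CHO-K1 cells stably expressing nuclear-localized β-gal enzyme acceptor and GR fused C-terminally to the enzyme donor fragment; ligand-driven nuclear translocation restores β-gal by complementation. Compounds titrated up to 46 uM final, 2 h at 37 °C; luminescence read.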

Assay [7] addresses Mitogen-activated protein kinase 10 (Mus musculus) (UniProt Q61831). Put plainly: JNK3 AlphaScreen Assay (AID 530; active = well fitted curve in either direction with a large enough effect, not every such curve was filed as active;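 note: kinase came from lysate of stimulated human HepG2 cells; signal reports phosphorylation of biotinylated GST-cJun 1-79 at Ser73 with 10 µM ATP; % is set by controls: 0 for no effect and ±100 for the full control effect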). The gist of the method: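 Inhibitors reduce antibody binding to phosphorylated biotin-cJun, lowering AlphaScreen luminescence. Lysates from HepG2 cells pre-activated by IL-1beta plus TNF-alpha supplied JNK3; compounds were titrated.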
(Alpha assays give light when donor and acceptor beads are brought close together.)

For assay [8], the target named is 3',5'-cyclic-AMP phosphodiesterase 4B (Homo sapiens) (UniProt Q07343). In words: qHTS Assay for Inhibitors of PDE-IV (AID 607; active = well fitted activation curve with a large enough effect in the main read-out, with a control signal flat, not every such curve was filed as active; note: % of control where 0% means no effect). The gist of the method:
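ACTOne HEK293 cells carry a modified cAMP-gated CNG channel and express endogenous PDE4; plated 1000 cells/well, compounds up to 22.9 uM final. Membrane-potential dye fluorescence (ex 535/em 590) was read; parental cells received 10 uM forskolin + 100 uM RO 20-1724.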
In general terms: qHTS replaces the single test concentration by a dilution series.

Assay [9] is described as follows: qHTS Assay for Lipid Storage Modulators (AID 1519; calls by dose curve). The note with it: Drosophila S3 cells, BODIPY lipid droplet/cell ratio, laser cytometry, cells loaded with oleic acid; for activity change, negative = inhibition: at 25.7 µM (top of the series). A digest of the protocol:
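Cells seeded at 5,000 per well were treated with compounds over a concentration series and loaded with oleic acid (400 uM, as added). Lipid droplet fluorescence (488 nm excitation, 500-530 nm channel) was read by laser-scanning cytometry and normalized to 20 uM Triacsin C.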

The target of assay [10] is Ubiquitin carboxyl-terminal hydrolase 1 (Homo sapiens) (UniProt O94782). In words: Inhibitors of USP1/UAF1: Pilot qHTS (AID 504865).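 Note: rhodamine fluorescence freed from ubiquitin-rhodamine substrate followed over time; top concentration of the series differs between compounds; % is set by controls: 0 for no effect and ±100 for the full control effect; nearly all actives have a fitted effect of over 35% in size.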 The gist of the method: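 Enzyme-free wells gave the negative control, while test wells held 1nM USP1/UAF1 preincubated with compound for 15 min at room temperature. Ub-Rho at 150nM final started the reaction, and fluorescence at 480/540 nm was recorded kinetically.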
Sequence of Ubiquitin carboxyl-terminal hydrolase 1 (Homo sapiens) (O94782 whole entry, looked up): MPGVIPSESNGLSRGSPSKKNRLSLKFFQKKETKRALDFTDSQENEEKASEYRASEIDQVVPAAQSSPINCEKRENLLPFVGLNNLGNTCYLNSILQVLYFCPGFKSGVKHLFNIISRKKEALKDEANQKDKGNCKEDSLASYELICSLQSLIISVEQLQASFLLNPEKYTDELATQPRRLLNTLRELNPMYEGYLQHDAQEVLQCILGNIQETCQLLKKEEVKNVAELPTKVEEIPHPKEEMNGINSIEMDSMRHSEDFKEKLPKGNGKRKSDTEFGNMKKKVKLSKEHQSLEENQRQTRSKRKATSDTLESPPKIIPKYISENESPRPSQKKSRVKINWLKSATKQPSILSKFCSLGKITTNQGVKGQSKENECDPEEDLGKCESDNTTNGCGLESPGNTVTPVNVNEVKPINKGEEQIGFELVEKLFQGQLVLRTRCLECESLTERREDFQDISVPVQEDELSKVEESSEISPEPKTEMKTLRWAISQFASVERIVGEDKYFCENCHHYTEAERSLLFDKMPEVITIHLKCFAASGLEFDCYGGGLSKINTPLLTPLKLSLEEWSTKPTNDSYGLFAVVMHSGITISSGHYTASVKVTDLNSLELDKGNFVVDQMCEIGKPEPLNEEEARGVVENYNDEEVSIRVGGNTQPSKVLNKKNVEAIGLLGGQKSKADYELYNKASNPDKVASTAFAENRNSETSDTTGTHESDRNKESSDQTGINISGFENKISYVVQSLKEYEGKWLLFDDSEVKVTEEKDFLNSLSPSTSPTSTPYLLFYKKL

For assay [11], the target named is Luciferin 4-monooxygenase (Photinus pyralis) (UniProt P08659). In words: Biochemical firefly luciferase enzyme assay for NPC (AID 624030).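 Note: purified P. pyralis luciferase at 10 nM with luciferin and ATP substrate; 0% = DMSO and -100% = full luciferase inhibition by PTC124 control; nearly all actives have a fitted effect of over 70% in size.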 The gist of the method: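 Counter-screen for direct inhibition of the luciferase enzyme by approved-drug library compounds, run at 10 nM enzyme in 50 mM Tris acetate (final). Luminescence was read within 5 min of enzyme-buffer addition and normalized to PTC124 versus DMSO (0%).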
Sequence of Luciferin 4-monooxygenase (Photinus pyralis) (P08659 whole entry, looked up): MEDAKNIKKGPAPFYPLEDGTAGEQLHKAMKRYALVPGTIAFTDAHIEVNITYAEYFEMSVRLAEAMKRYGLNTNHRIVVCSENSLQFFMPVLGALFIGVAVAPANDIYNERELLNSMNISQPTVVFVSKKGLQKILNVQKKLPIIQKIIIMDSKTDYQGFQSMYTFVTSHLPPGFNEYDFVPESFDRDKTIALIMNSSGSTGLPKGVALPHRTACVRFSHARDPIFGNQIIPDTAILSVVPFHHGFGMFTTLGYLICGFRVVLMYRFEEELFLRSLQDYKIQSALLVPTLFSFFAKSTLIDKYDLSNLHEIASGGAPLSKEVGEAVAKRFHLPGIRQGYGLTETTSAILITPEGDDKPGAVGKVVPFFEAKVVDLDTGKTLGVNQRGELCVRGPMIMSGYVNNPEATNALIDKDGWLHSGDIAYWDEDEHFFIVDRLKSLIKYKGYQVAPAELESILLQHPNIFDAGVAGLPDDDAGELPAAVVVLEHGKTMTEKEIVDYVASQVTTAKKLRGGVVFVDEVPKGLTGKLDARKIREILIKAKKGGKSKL

The nature of assay [12]: S16 Schwann cell viability assay (CellTiter-Glo assay) (AID 624031).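 Note: cellular ATP luminescence as a viability measure; plate controls were DMSO-treated cells for no effect and cell-free wells for full effect; nearly all actives have a fitted effect of over 70% in size.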 The gist of the method: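 This viability control uses native rat S16 Schwann cells grown in DMEM plus 10% FBS. After a 24 h compound treatment at 37 °C, CellTiter-Glo luminescence reports ATP content, scaled against DMSO-treated and cell-free wells.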
Background: In ATP-based viability assays light output follows the ATP content of the culture.

Assay [13] in a line: qHTS profiling for inhibitors of Plasmodium falciparum proliferation (AID 504749).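 For activity, negative = inhibition: 0% = DMSO vehicle and full inhibition = artemisinin control.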 Note: nearly all actives have a fitted effect of over 60% in size. Note: potency is the fitted concentration of half-maximal effect. The note with it: P. falciparum in erythrocytes, SYBR Green DNA, 72 h, at 12.8 µM (top of the series). The gist of the method: (§1)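 Parasite proliferation within erythrocytes, 72 h exposure. Endpoint: SYBR Green I fluorescence after overnight lysis at room temperature. Controls: 0.29 uM artemisinin, DMSO.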

Another assay has as its system C2A. The assay is described as above. The settings on record: P. falciparum in erythrocytes, SYBR Green DNA, 72 h; series mostly up to 12.8 µM. A digest of the protocol:
as §1

The test system of a further assay is CP191. The assay is described as above. The note with it: P. falciparum in erythrocytes, SYBR Green DNA, 72 h; series mostly up to 12.8 µM. The gist of the method: as §1
The next assay has as its system CP256. The description is as above. The note with it: P. falciparum in erythrocytes, SYBR Green DNA, 72 h; series mostly up to 12.8 µM. A digest of the protocol:
as §1

A further assay concerns CP262. Described as above. The note with it: P. falciparum in erythrocytes, SYBR Green DNA, 72 h; series mostly up to 12.8 µM. A digest of the protocol:
as §1

Another assay has as its system CP268. Described as above. The note with it: P. falciparum in erythrocytes, SYBR Green DNA, 72 h; series mostly up to 12.8 µM. The gist of the method: as §1
The test system of the next assay is JCK. Described as above. The note with it: P. falciparum in erythrocytes, SYBR Green DNA, 72 h; series mostly up to 12.8 µM. A digest of the protocol:
as §1

The next assay relates to SC27B. Described as above. The note with it: P. falciparum in erythrocytes, SYBR Green DNA, 72 h; series mostly up to 12.8 µM. A digest of the protocol:
as §1

Setting [14] is: measured here: cell count channel max response.
The mark [15] stands for this setting: measured here: lipid channel max response.

Sequence of 3',5'-cyclic-AMP phosphodiesterase 4B (Homo sapiens) (Q07343 whole entry, looked up): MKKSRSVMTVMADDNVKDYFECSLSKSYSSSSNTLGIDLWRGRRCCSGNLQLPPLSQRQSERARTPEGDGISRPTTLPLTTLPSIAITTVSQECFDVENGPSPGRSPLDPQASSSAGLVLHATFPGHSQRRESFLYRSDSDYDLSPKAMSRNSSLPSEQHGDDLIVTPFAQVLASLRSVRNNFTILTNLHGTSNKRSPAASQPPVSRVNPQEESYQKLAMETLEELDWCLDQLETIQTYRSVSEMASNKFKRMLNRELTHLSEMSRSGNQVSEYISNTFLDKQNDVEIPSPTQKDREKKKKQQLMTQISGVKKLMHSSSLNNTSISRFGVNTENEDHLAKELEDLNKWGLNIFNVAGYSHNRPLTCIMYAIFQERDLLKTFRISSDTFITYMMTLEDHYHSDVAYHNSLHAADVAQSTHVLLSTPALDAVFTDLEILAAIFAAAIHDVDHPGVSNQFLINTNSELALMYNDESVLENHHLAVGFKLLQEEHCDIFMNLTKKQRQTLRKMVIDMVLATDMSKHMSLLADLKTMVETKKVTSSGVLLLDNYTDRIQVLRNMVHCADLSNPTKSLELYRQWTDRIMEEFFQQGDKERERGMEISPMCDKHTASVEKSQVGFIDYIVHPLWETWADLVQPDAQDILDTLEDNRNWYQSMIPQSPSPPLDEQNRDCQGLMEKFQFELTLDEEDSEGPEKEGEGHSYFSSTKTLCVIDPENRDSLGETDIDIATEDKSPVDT

As to `CC(C)(C)NC[C@H](O)COc1cccc2c1CCC(=O)N2`, the result in assay [1], in [4], in [8] and in [12] was inactive. Further, the Potency entry (in [2]; in assay [7]; in [10]; in assay [11]; in the assay on C2A; in the assay on CP191) was “inactive” in each case. Besides, the Potency entry in the assay on CP256, with CP262, with CP268 and in the assay on SC27B was “inactive” in each case. The activity change, negative = inhibition in assay [3] is -6.75% (inactive); in assay [9], -0.554% (inactive). Besides, the Potency is > 20.6 µM (inactive) in [5], > 20.6 µM (inactive) in assay [6] and 8.91 µM (active) with JCK. In addition, the values for the max response in assay [9] (setting [14]) and in assay [9] (setting [15]) were -2.13% and -1.05%, respectively. In addition, the activity, negative = inhibition in [13] (parasite line A) was 7.75% (inactive); in assay [13] (parasite line B), -1.3% (inactive).
`O=C(Nc1ccccc1)OC[C@H](CN1CCCCC1)OC(=O)Nc1ccccc1`: the call in [1], in assay [4], in assay [8] and in assay [12] was inactive. In addition, the results for the Potency in assay [2], in assay [5] and in assay [6] were 12.6 µM (active), > 20.6 µM (inactive) and > 20.6 µM (inactive), respectively. The activity change, negative = inhibition in assay [3] is -6.24% (inactive); in assay [9] it was -4.16% (inactive). The Potency entry (in assay [7]; in assay [11]; in the assay with C2A; in the assay on CP191; with CP256; with CP262) was “inactive” throughout. The Potency result in the assay on CP268, in the assay with JCK and in the assay on SC27B was “inactive” each time. In addition, the results for the max response in assay [9] (setting [14]) and in assay [9] (setting [15]) were -5.88% and -11%, respectively. Besides, the activity, negative = inhibition is -1.15% (inactive) in assay [13] (parasite line A) and -2.24% (inactive) in assay [13] (parasite line B).
`C[C@H](Oc1ccccc1)C(=O)N[C@@H]1C(=O)N2[C@@H]1SC(C)(C)[C@@H]2C(=O)O`: the call in [1], in assay [4], in assay [8] and in assay [12] was inactive. Also, the Potency result (in assay [2]; in assay [7]; in [10]; in [11]; in the assay with C2A; in the assay with CP191) was “inactive” throughout. In addition, the Potency result in the assay with CP256, in the assay on CP262, in the assay with CP268, in the assay on JCK and with SC27B was “inactive” throughout. Moreover, the results for the activity change, negative = inhibition in assay [3] and in [9] were -0.496% (inactive) and -0.821% (inactive), respectively. Moreover, the Potency in assay [5] and in assay [6] was > 20.6 µM (inactive) throughout. Moreover, the results for the max response in assay [9] (setting [14]) and in [9] (setting [15]) were -5.3% and -3.26%, respectively. Also, the activity, negative = inhibition in assay [13] (parasite line A) is 9.22% (inactive); in [13] (parasite line B), 2.55% (inactive).
In the case of `NC(=O)c1ncn([C@H]2O[C@@H](CO)[C@@H](O)[C@@H]2O)n1`, the compound was classed as inactive in assay [1], in assay [4] and in assay [8]. In addition, the Potency entry in [2], in assay [7] and in assay [10] was “inactive” in each case. In addition, the activity change, negative = inhibition in [3] was -18.7% (inactive); in [9], 1.03% (inactive). The Potency in [5] and in assay [6] was > 20.6 µM (inactive) throughout. Further, the max response was -8.81% in [9] (setting [14]) and -7.48% in assay [9] (setting [15]).
As to `CS(=O)(=O)c1ccc([C@H](O)[C@H](CO)NC(=O)C(Cl)Cl)cc1`, the call in assay [1], in [4], in [8] and in [12] was inactive. Further, the Potency entry (in assay [2]; in [7]; in assay [10]; in assay [11]; in the assay on C2A; in the assay on CP191) was “inactive” throughout. Besides, the Potency result in the assay with JCK and in the assay with SC27B was “inactive” throughout. The results for the activity change, negative = inhibition in [3] and in assay [9] were 1.44% (inactive) and -0.717% (inactive), respectively. Moreover, the Potency in assay [5] and in assay [6] was > 20.6 µM (inactive) in each case. In addition, the max response in assay [9] (setting [14]) worked out at 3.5%; in [9] (setting [15]), 5.27%. Moreover, the activity, negative = inhibition is -20.3% (inactive) in [13] (parasite line A) and -19.1% (inactive) in assay [13] (parasite line B).
